# Results reported in PubChem BioAssay AID1159580 (chemical genetic matrix, 2015).
# Out of some 5,500 compounds screened, about 2,000 (36%) were called active. About 18% were inconclusive and are not listed. Rule as the data show it: active = normalized growth mostly below about 0.91 (no sharp cut-off); inconclusive = no clear call, values can overlap the other calls; inactive = mostly above about 0.92. The list shows a part of the results.
# Assay: chemical genetic growth profiling, strain panel (AID 1159580);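 also: tested at 20 µM; growth read once vehicle control cultures reached saturation at 30 °C; 1 = growth at the plate median or of vehicle wells; lower values mean less growth of the strain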
# Details: S. cerevisiae deletion strains, growth OD
smiles,measurement,setting,value
C[C@]12CCC(=O)C=C1CC[C@@H]1[C@@H]2[C@@H](O)C[C@@]2(C)[C@H]1CC[C@]2(O)C(=O)COC(=O)CCC(=O)O,normalized growth,"locus YAL040C, strain CLN3, stronger effect = lower value",1.11 [resistant] (active)
same,normalized growth,"locus YCL061C, strain MRC1 (second series), stronger effect = lower value",1 (inactive)
same,normalized growth,"locus YDR363W, strain ESC2, stronger effect = lower value",1 (inactive)
same,normalized growth,"locus YER002W, strain NOP16, stronger effect = lower value",0.982 (inactive)
same,normalized growth,"locus YGR078C, strain PAC10, stronger effect = lower value",1.01 (inactive)
same,normalized growth,"locus YNL175C, strain NOP13, stronger effect = lower value",1.01 (inactive)
same,normalized growth,"locus YNL197C, strain WHI3, stronger effect = lower value",1.01 (inactive)
same,normalized growth,"locus YNL224C, strain SQS1, stronger effect = lower value",0.994 (inactive)
same,normalized growth,"locus YNL322C, strain KRE1, stronger effect = lower value",0.996 (inactive)
same,normalized growth,"locus YOR083W, strain WHI5 (second series), stronger effect = lower value",0.972 (inactive)
same,normalized growth,"locus YPL241C, strain CIN2, stronger effect = lower value",0.999 (inactive)
